The record followed here is PubChem BioAssay AID1053197 (The Scripps Research Institute Molecular Screening Center, 2014).

SMILES strings stand for the structures. About 2,600 (0.7%) of roughly 370,000 compounds were called active. Only a selection was taken, and actives are over-represented in it overall. A number with no mark means an inactive call.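 The calls were made as follows: active = inhibition above a cutoff: mean of compounds within the control limits plus 3 SD of those (cut at about 17% in these data); inactive = the rest.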

The term inhibition denotes the change of the read-out against control, counted positive when it falls.

The target of this assay is Sialate O-acetylesterase (Homo sapiens) (UniProt Q9HAT2). Nature of the assay: human SIAE inhibitors, primary screen, biochemical, fluorescence polarization, FP-Rh probe, 1536-well HTS (AID 1053197).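 Also: 0% = plate median of compound wells and 100% = probe without SIAE protein.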 As to conditions: SIAE FP-Rh probe binding, at 9.66 µM, stronger effect = higher value. (Polarisation of emitted light reports the rotation of a fluorescent probe.)
Sequence of Sialate O-acetylesterase (Homo sapiens) (Q9HAT2 whole entry, looked up): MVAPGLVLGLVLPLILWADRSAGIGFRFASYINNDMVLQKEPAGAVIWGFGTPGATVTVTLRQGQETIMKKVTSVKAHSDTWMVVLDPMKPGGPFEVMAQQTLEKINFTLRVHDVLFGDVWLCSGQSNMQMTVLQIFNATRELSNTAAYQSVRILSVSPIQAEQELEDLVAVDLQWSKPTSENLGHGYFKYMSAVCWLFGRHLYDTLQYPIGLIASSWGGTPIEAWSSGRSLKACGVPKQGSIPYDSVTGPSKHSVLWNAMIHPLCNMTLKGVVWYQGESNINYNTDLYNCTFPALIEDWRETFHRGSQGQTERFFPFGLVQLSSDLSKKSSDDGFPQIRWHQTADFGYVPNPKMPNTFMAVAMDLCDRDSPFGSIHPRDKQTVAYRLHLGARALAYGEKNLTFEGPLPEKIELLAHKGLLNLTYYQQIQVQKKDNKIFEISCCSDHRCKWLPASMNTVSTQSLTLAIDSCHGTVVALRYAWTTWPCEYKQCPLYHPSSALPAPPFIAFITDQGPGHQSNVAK
Consider `Cc1ccc(C)c(NC(=O)NNC(=O)c2ccc3ccccc3c2O)c1`, for which the inhibition is 13.1%. For the compound `COc1ccc(-c2ccc3nnc(SCC(=O)Nc4ccc(NC(C)=O)cc4)n3n2)cc1`, the inhibition is -23.3%. With `Cc1ccc(NC(=S)NCCN2CCOCC2)cc1` the figure was 57.3% (active); with `Cc1ccc(Cn2cc(CN3[C@@H](CC(C)C)COc4ccc(Cl)cc4S3(=O)=O)nn2)cc1`, 1.1%; with `CCOC(=O)c1ccccc1N1C(=O)C2Sc3[nH]c(=O)sc3C(/C=C/c3ccccc3)C2C1=O` (configuration not stated), 15.9%.

As to `CCCCOCCCNC(=O)C[C@H]1C[C@@]2(C(=O)OC)C(=C[C@H](C(C)(C)C)O[C@@H]2C)N(CCc2ccc(OC)c(OC)c2)C1=O`, the inhibition was -1.28%. Next, `COC(=O)c1cc(S(=O)(=O)N2CCN(c3ccccc3C)CC2)cn1C`: 2.1%; `COc1ccc(N2CCN(CCNS(=O)(=O)c3ccc([N+](=O)[O-])cc3)CC2)cc1`: 1.89%; `Cc1ccc(-n2c(COc3ccccc3)nnc2SCC(=O)Nc2ccc3c(c2)OCCO3)cc1`: -2.64%. With `COc1cc(C(=O)Nn2c(O)c(C3=c4ccccc4=NC3=O)sc2=S)ccc1O` the figure was 40.2% (active); with `Cc1ccc(S(=O)(=O)N2CCC(C(=O)OCC(=O)N(C)c3ccccc3)CC2)cc1C`, -1.79%.

Regarding `CCOc1ccc(Nc2nc(Cc3nnc(SCC(=O)c4ccc(C)cc4)o3)cs2)cc1`, the inhibition is 18.2% (active).

`O=C(CNS(=O)(=O)c1ccccc1F)N1CCN(c2ccccn2)CC1`: the inhibition was 2.08%. `O=C(CSc1ccc(Cl)cc1)NC1CC1`: the inhibition was -0.71%. Next, `COCCNC(=O)c1cc2c(Br)ccc(Br)c2nc1N`: -3.42%; `NNC(=O)c1oc2nc(-c3ccccc3)cc(-c3ccco3)c2c1N`: 19.6% (active).

Consider `CCC(=O)Nc1ccc2c(c1)C(=O)N(C)[C@H]1CC[C@H](CC(=O)NCCOC)O[C@@H]1CO2`, for which the inhibition was -4.02%. Next, `Cc1c(C(C)c2ccccc2O)[nH]c2ccccc12` (configuration not stated): 3.42%; `Nc1ncnc2c1ncn2[C@@H]1O[C@H](C(=O)NCC(F)(F)F)[C@@H](O)[C@H]1O`: 51.2% (active). With `O=[N+]([O-])c1ccc(N2CCN(c3ccc(F)cc3)CC2)cn1` the figure was 1.56%; with `O=C(NC1CCC1)c1ccc(C#CC2CC2)cn1`, 3.02%. For the compound `CC(=N\NC(=O)c1cc(Br)ccc1O)/C(=N/O)C(=O)Nc1ccccc1`, the inhibition is 9.77%.
